Test results from PubChem BioAssay AID602410 (Johns Hopkins Ion Channel Center, 2012).
Hit rate of the full screen: of about 340,000 compounds, about 2,800 (0.82%) were called active.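 Rule for the calls: active = B-score under library mean minus 4 SD, starting fluorescence ratio at most library mean plus 5 SD; inactive = the rest.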 Only a selection was taken, and actives are over-represented in it overall.

Each compound was assayed against Potassium channel subfamily K member 3 (Homo sapiens) (UniProt O14649) (assay: human KCNK3 channel inhibitors, primary screen, CHO cells, FluxOR thallium flux, B-score (AID 602410;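 for B-score: more negative B-score means stronger inhibition of thallium flux through KCNK3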)). Conditions: FluxOR fluorescence, at 10 µM; active compounds read low.
Chain of Potassium channel subfamily K member 3 (Homo sapiens) (O14649 whole entry, looked up): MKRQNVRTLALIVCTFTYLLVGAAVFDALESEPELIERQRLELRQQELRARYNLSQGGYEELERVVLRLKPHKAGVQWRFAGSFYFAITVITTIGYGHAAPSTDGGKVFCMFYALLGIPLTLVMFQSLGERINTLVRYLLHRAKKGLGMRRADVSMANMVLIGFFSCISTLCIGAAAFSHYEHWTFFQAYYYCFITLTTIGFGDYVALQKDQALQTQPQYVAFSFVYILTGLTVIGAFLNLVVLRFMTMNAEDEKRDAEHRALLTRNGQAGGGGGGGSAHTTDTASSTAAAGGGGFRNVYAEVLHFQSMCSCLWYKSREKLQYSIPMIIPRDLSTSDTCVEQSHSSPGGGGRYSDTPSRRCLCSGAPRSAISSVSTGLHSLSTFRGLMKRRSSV
For `COc1ccc(Br)cc1CNCCc1cccc(Cl)c1`, the B-score was “inactive”.
`COc1ccc(C(=O)C2CCCN(Cc3ccc(C)s3)C2)cc1OC` (stereo not given) was tested, and the B-score was “inactive”.
`CC12CN3CC(C)(CN(C1)C3c1cccs1)C2` (stereo not given) was tested, and the B-score was “inactive”.
For `CCN1CCN(Cc2cc(OC)c3c(c2)OCO3)CC1`, the B-score was “inactive”.
`CCOC(=O)C1SC2(C(F)(F)C(F)F)CC1(O)c1c(c(OC)c3occc3c1OC)O2` (stereo not given) was tested, and the B-score was -10.9 (active).
`CC(C)c1c(CN(C)C(C)Cc2ccccc2)n(C)n(-c2ccccc2)c1=O` (stereo not given) was tested, and the B-score was “inactive”.
For `CCCCn1c(O)c(C(CC)=NCc2ccco2)c(=O)[nH]c1=O`, the B-score was “inactive”.
In the case of `CCC(=NCCCO)c1c(O)n(-c2ccc(OC)cc2)c(=O)[nH]c1=O`, the B-score is reported as “inactive”.
With `COc1ccccc1C1=NCc2nnc(CSC)n2-c2ccc(Cl)cc21` the B-score was -9.71 (active).
In the case of `CNCC(O)c1cc(F)c(OCc2ccccc2)c(OCc2ccccc2)c1F` (stereo not given), the B-score is reported as “inactive”.
For `CCOC(=O)C(O)(c1ccc(N=Cc2ccccc2O)c(C)c1)C(F)(F)F` (stereo not given), the B-score was “inactive”.
In the case of `CCCCC(=O)N/N=C/c1c(O)n(CC)c(=S)n(CC)c1=O`, the B-score is reported as “inactive”.
For `CCCCCCN=C(CC)c1c(O)n(CCCC)c(=O)[nH]c1=O`, the B-score was -9.07 (active).
With `Oc1cc2c(cc1CN1CCN(c3ccccc3)CC1)OCO2` the B-score was “inactive”.
In the case of `Cc1cc(C(=O)OCC(=O)Nc2c(F)cccc2F)c(C)n1C1CC1`, the B-score is reported as “inactive”.
